One assay concerns CRL-7250. Nature of the assay: Cytotoxic Profiling of Annotated Libraries Using Quantitative High-Throughput Screening (AID 1296008). Further: nearly all actives have a fitted effect of over 60% in size. Further: potency means the concentration at half of the fitted maximal effect. On max response: on the % scale 0 is the no-effect control and ±100 the full control effect. To be noted: Five cell lines viability, CellTiter-Glo ATP luminescence, 48-72 h; max response: hits give low values. In outline: (§1)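 Compounds were pin-transferred onto cells and incubated 48 or 72 hr at 37 degree Celsius, 95% humidity. CellTiter-Glo was added, plates sat 10 min at room temperature, then ATP-coupled luminescence was imaged as the viability read-out.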

In assay [1] the test system is HaCat. The description is as above. To be noted: Five cell lines viability, CellTiter-Glo ATP luminescence, 48-72 h; max response: hits give low values. In outline: as §1
A further assay has as its system KB-3-1. Described as above. To be noted: Five cell lines viability, CellTiter-Glo ATP luminescence, 48-72 h; max response: hits give low values. In outline:
as §1

The test system of a further assay is NIH3T3. The assay is described as above. To be noted: Five cell lines viability, CellTiter-Glo ATP luminescence, 48-72 h; max response: hits give low values. In outline:
as §1

In a further assay the test system is C33A. Put plainly: Primary qHTS to identify gynecologic anti-cancer compounds using libraries of approved drugs and bioactive compounds (AID 1345084). Further: nearly all actives have a fitted effect of over 55% in size. Further: potency means the concentration at half of the fitted maximal effect. On activity change, negative = cytotoxicity: on the % scale 0 is the no-effect control and ±100 the full control effect. To be noted: Gynecologic cancer cell panel viability, ATPlite luminescence, 48 h; series mostly up to 57.5 µM. In outline:
(§2)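 Cells, 1,000 per well, were allowed to settle for 16 h at 37 C before compound addition. Five concentrations were tested for 48 h, and viability was read by ATPlite luminescence after 15 min at room temperature.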

For a further assay, the system named is CASKI. Described as above. To be noted: Gynecologic cancer cell panel viability, ATPlite luminescence, 48 h; series mostly up to 57.5 µM. In outline: as §2
For a further assay, the system named is Es-2. The assay is described as above. Particulars: Gynecologic cancer cell panel viability, ATPlite luminescence, 48 h; series mostly up to 57.5 µM. In outline: as §2
The next assay concerns HeLa. Described as above. Particulars: Gynecologic cancer cell panel viability, ATPlite luminescence, 48 h; series mostly up to 57.5 µM. In outline: as §2
The subject of another assay is Hek293T. The assay is described as above. Particulars: Gynecologic cancer cell panel viability, ATPlite luminescence, 48 h, control line for the selectivity index; series mostly up to 57.5 µM. In outline: as §2
The next assay deals with JEG-3. The description is as above. To be noted: Gynecologic cancer cell panel viability, ATPlite luminescence, 48 h; series mostly up to 57.5 µM. In outline:
as §2

For a further assay, the system named is OV90. The description is as above. To be noted: Gynecologic cancer cell panel viability, ATPlite luminescence, 48 h; series mostly up to 57.5 µM. In outline: as §2
A further assay concerns PA-1. The description is as above. To be noted: Gynecologic cancer cell panel viability, ATPlite luminescence, 48 h; series mostly up to 57.5 µM. In outline: as §2
For assay [2], the system named is HACAT. Nature of the assay: qHTS assay to identify novel small-molecules to repurpose for Merkel cell carcinoma treatment (AID 1296009). Further: nearly all actives have a fitted effect of over 60% in size. To be noted: MCC and control cell lines, CellTiter-Glo viability, 72 h; at 44.8 µM (top of the series) unless noted. In outline: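 Luminescence from CellTiter-Glo, read 10 min after addition at room temperature, reported viability following a 72 hr, 37 degree celsius treatment with NPC or MIPE compounds in titration; values normalized to plate controls.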

A further assay concerns CAOV3. Nature of the assay: Primary qHTS to identify gynecologic anti-cancer compounds using libraries of approved drugs and bioactive compounds (AID 1345084). Further: nearly all actives have a fitted effect of over 55% in size. Further: potency means the concentration at half of the fitted maximal effect. On activity change, negative = cytotoxicity: on the % scale 0 is the no-effect control and ±100 the full control effect. To be noted: Gynecologic cancer cell panel viability, ATPlite luminescence, 48 h; series mostly up to 57.5 µM. In outline:
as §2

Records with an inconclusive call do not appear. Unmarked numbers belong to inactive results. Activity calls are given as the source filed them. The call rests on the fitted dose curve; in most records, active means well fitted curve in the direction sought with a large enough effect; inconclusive means small, poorly fitted or top-dose-only effect, or another doubt; inactive means no such curve, though single readings can be large; an effect the other way counts as inactive or inconclusive.

Regarding `C[C@@H](O[C@H]1OCCN(Cc2nn(P(=O)(O)O)c(=O)[nH]2)[C@H]1c1ccc(F)cc1)c1cc(C(F)(F)F)cc(C(F)(F)F)c1`, the max response with CRL-7250 is 0.664%; in the assay on HaCat [1], -1.44%; in the assay with KB-3-1 it was 6.69%; in the assay on NIH3T3, -9.38%. Further, the Potency result with C33A, with CASKI, with Es-2, in the assay on HeLa, in the assay on Hek293T and in the assay with JEG-3 was “inactive” each time. Further, the Potency entry with OV90 and in the assay with PA-1 was “inactive” throughout.

As for `C=C(C)C1=C[C@@]2(C)C(=CC1=O)CC[C@@H](O)[C@@H]2C`, in the assay on CRL-7250, the max response was 3.24%. In addition, the compound was called inactive in the assay with HaCat [1], in the assay on KB-3-1 and with HACAT [2]. The Potency entry in the assay on C33A, in the assay with CAOV3, in the assay on CASKI, in the assay on Es-2, with HeLa and in the assay with Hek293T was “inactive” throughout. The Potency result in the assay with JEG-3, with OV90 and in the assay with PA-1 was “inactive” throughout.

Regarding `CCOc1ccc(Cc2nc(-c3c(C)nc4ccccn34)cs2)cc1`, the Potency in the assay with CRL-7250 was 51.7 nM (active); with KB-3-1, 25.9 nM (active); with NIH3T3 it was 46.1 nM (active); in the assay with C33A it was 355 nM (active); in the assay on Es-2 it was 89.1 nM (active). Moreover, the max response in the assay on HaCat [1] is -17.5%.

`COCCNCc1ccc(-c2cc3nccc(Oc4ccc(NC(=O)C5(C(=O)Nc6ccc(F)cc6)CC5)cc4F)c3s2)nc1`: the Potency in the assay with CRL-7250 was 18400 nM (active); in the assay on HaCat [1] it was 23100 nM (active); in the assay on KB-3-1, 6510 nM (active); in the assay with NIH3T3, 731 nM (active). Besides, in the assay on Es-2, the Potency result was “inactive”.

As to `O=C(c1ccc(Cl)cc1)N1CCN(c2ccnc3cc(Cl)ccc23)CC1`, the max response is 3.03% in the assay with CRL-7250, -18.2% with HaCat [1], -24.7% in the assay with KB-3-1 and -1.68% in the assay on NIH3T3. In addition, the Potency result in the assay on CAOV3, in the assay with CASKI, in the assay with Es-2, with HeLa, in the assay with Hek293T and in the assay with JEG-3 was “inactive” each time. Also, the Potency result in the assay on OV90 and with PA-1 was “inactive” throughout.

Turning to `COc1ccc(C(=O)Nc2c(Cl)cncc2Cl)cc1OC1CCCC1`, the max response is -3.72% with CRL-7250, -24.5% in the assay with HaCat [1], -14.8% with KB-3-1 and -4.74% in the assay on NIH3T3. Besides, the Potency entry in the assay with C33A, with CASKI, in the assay with Es-2, in the assay with HeLa, in the assay with Hek293T and with JEG-3 was “inactive” throughout. Further, the Potency result in the assay with OV90 and with PA-1 was “inactive” in each case.

Regarding `CC/C(C)=C/C(=O)OC1C(OC2(C)CCC3C(C4C(C)CCC42)C3(C)C)OC(C)C(O)C1O` (stereo not drawn), the max response was -1.32% in the assay with CRL-7250, -0.133% in the assay on HaCat [1] and -0.0823% with NIH3T3. In addition, the compound was classed as inactive in the assay with KB-3-1. In addition, the Potency entry in the assay on C33A, with CASKI, with Es-2, with HeLa, with Hek293T and in the assay on JEG-3 was “inactive” in each case. For the same compound, the Potency result in the assay with OV90 and in the assay on PA-1 was “inactive” in each case.

`CC1OC(OC2C(O)COC(O[C@@H]3[C@@H](O)[C@@H](O)[C@H](OC4C(OC(=O)[C@]56CCC(C)(C)CC5C5=CCC7[C@@]8(C)C[C@H](O)[C@H](OC9OC(CO)C(O)C(O)C9O)[C@@](C)(CO)C8[C@H](O)C[C@@]7(C)[C@]5(C)CC6)OCC(O)C4O)O[C@H]3C)C2O)C(O)C(O)C1O` (stereo partly drawn): the max response is -12.5% in the assay with CRL-7250, 0.653% in the assay with HaCat [1], 8.32% with KB-3-1 and 2.11% in the assay with NIH3T3. Moreover, the activity change, negative = cytotoxicity in the assay on C33A is -9.28% [at 6.55 µM]; with CASKI it was 20% [at 6.55 µM]; in the assay with Es-2 it was -27.5% [at 6.55 µM]; with HeLa, -4.81% [at 6.55 µM]; in the assay with Hek293T, -17.3% [at 6.55 µM]; in the assay with JEG-3 it was -13.2% [at 6.55 µM]. The activity change, negative = cytotoxicity is 13.1% [at 6.55 µM] in the assay on OV90 and 0.113% [at 6.55 µM] with PA-1.

On to `COC(=O)c1ccc(N2CCN(C)CC2)c(NC(=O)c2cccc(OC)c2)c1`, for which the max response in the assay with CRL-7250 is -14.2%; in the assay on HaCat [1], -1.79%; with KB-3-1 it was -6.24%; with NIH3T3, 3.28%. Further, the Potency result in the assay on C33A, in the assay with CASKI, with Es-2, in the assay with HeLa, in the assay on Hek293T and with JEG-3 was “inactive” throughout. Moreover, the Potency entry in the assay on OV90 and in the assay on PA-1 was “inactive” each time.

Turning to `COc1cc(CCc2cc(NC(=O)c3ccc(N4CC(C)NC(C)C4)cc3)n[nH]2)cc(OC)c1` (stereo not drawn), the Potency was 9200 nM (active) with CRL-7250, 11600 nM (active) in the assay with KB-3-1 and 14600 nM (active) with NIH3T3. Further, in the assay with HaCat [1], the max response is 4.79%. Moreover, the Potency result in the assay on CASKI and in the assay with JEG-3 was “inactive” in each case.

For `O=C(Nc1ccc(N2C(=O)[C@@H]3[C@H](C2=O)[C@@H]2C=C[C@H]3C2)c(Cl)c1)c1ccccn1`, the max response with CRL-7250 is -25.2%; in the assay on HaCat [1], -18.9%; with KB-3-1, -24.5%; in the assay with NIH3T3, -23.8%. In addition, the Potency entry with HeLa is “inactive”.

Regarding `O=C(Nc1ccccc1Cl)c1cnc2ccc(C3CCNCC3)cn12`, the Potency is 1030 nM (active) in the assay with CRL-7250; 1640 nM (active) in the assay with HaCat [1]; 1460 nM (active) in the assay with NIH3T3; 7940 nM (active) with OV90; 891 nM (active) in the assay on PA-1. Besides, in the assay on KB-3-1, the max response was 2.96%. The Potency entry in the assay with HeLa and with Hek293T was “inactive” each time.

Turning to `CC(O)(C(=O)C1CC1(CO)COC1OC(CO)C(O)C(O)C1O)C1C(O)CC2C3CC=C4CC(O)CC(O)C4(C)C3C(O)CC21C` (stereo not drawn), the Potency is 432 nM (active) with CRL-7250; 1720 nM (active) with HaCat [1]; 769 nM (active) in the assay on KB-3-1; 562 nM (active) with C33A; 891 nM (active) in the assay with Es-2; 1410 nM (active) with HeLa. For the same compound, the Potency in the assay with Hek293T was 1410 nM (active); with OV90, 4470 nM (active); in the assay with PA-1, 1780 nM (active). The max response with NIH3T3 was 0.504%.

Turning to `Cn1cc(-c2ccc(S(=O)(=O)n3ccc(/C=C/C(=O)Nc4ccccc4N)c3)cc2)cn1`, the Potency with CRL-7250 is 9200 nM (active); in the assay with KB-3-1 it was 1460 nM (active); with NIH3T3 it was 4610 nM (active); in the assay with CAOV3 it was 17800 nM (active); in the assay on Es-2, 8910 nM (active); in the assay with HeLa, 10000 nM (active). The Potency in the assay with JEG-3 was 10000 nM (active); with OV90, 15800 nM (active); with PA-1, 7080 nM (active). For the same compound, the max response with HaCat [1] was -149%.

Turning to `Cc1ccc(S(=O)(=O)NCc2ccc(C(=O)NCCN(Cc3ccccc3)C(C)C)cc2)cc1`, the max response in the assay on CRL-7250 is -10.1%; in the assay on HaCat [1] it was -19.3%; in the assay on KB-3-1, -24.2%; in the assay with NIH3T3 it was -5.87%. Further, the Potency result in the assay with CAOV3, in the assay on CASKI, with HeLa, in the assay on Hek293T, in the assay on JEG-3 and with PA-1 was “inactive” each time.

Take `CCC(C)C(=O)Oc1cc(C)ccc1C1(COC(=O)C(C)C)CO1` (stereo not drawn): the values for the max response with CRL-7250 and in the assay on KB-3-1 were -0.891% and -3.14%, respectively. Further, the result with HaCat [1] and with HACAT [2] was inactive. Further, the Potency entry with C33A, in the assay on CAOV3, in the assay on CASKI, in the assay with Es-2, in the assay on HeLa and with Hek293T was “inactive” each time. The Potency entry in the assay on JEG-3, with OV90 and in the assay with PA-1 was “inactive” each time.

Values taken from PubChem BioAssay (NCATS).
